# According to ChEMBL document CHEMBL3988442, “University of Dundee, Small-Polar-MMV Screening Library” (2021):
# The campaign covered roughly 69,000 compounds. About 950 (1.4%) showed an effect of 50% or more. What follows is part of a selection rich in strong results, with near analogues and random picks from the rest.
# Test system: Mycobacterium tuberculosis
# Assay: Cornell M. t heat shock assay; further: in the data most compounds retested in dose-response had high values
# Assay type: functional, organism-based
# Design: dose or concentration left out as unconfirmed
row,Compound,Percent Effect
1,Cn1cc(CN2CC[C@@H]3[C@@H](CO[C@H]3CNC(=O)c3ccco3)C2)cn1.O=C(O)C(F)(F)F.O=C(O)C(F)(F)F,-15.87%
2,CCC(=O)N1CCN(C(=O)CCn2cccn2)CC1,10.75%
3,COc1ccc(-c2nc(CN3CCCC(OC)C3)c(C)o2)c(F)c1 (stereo not drawn),93.73%
4,Cl.Cl.c1ccc(COC[C@@H]2CCC[C@@]23CNCCO3)nc1,33.86%
5,CN(C)C(=O)COC[C@@H]1CC[C@H]2[C@H](CCN2c2ccccn2)O1.O=C(O)C(F)(F)F,-1.761%
6,Cc1ccccc1C1CCN(CCn2cc(-c3nccn3C)nn2)C1 (stereo not drawn),32.84%
7,O=C(O)C(F)(F)F.O=C1C[C@H]2[C@H](CCN2Cc2ccccn2)N1CC1CC1,-8.238%
8,Cn1ncc2c1CN(Cc1ccccc1F)CC2COCC1CC1.O=C(O)C(F)(F)F.O=C(O)C(F)(F)F (stereo not drawn),103.1%
9,CCc1cnc(N)nc1N[C@@H](C)c1ncccc1C,-10.37%
10,CN(C)C(=O)CO[C@@H]1CC[C@H]2[C@H]1OCCN2c1ncc(F)cn1.O=C(O)C(F)(F)F,7.03%
11,O=C(O)C(F)(F)F.c1ccc(CN2CCCn3nnc(CNc4ncccn4)c3C2)nc1,11.56%
12,CC(C)N1CCOCC2(CCCN(C(=O)CCc3cccnc3)C2)C1.O=C(O)C(F)(F)F (stereo not drawn),-33.91%
13,Cc1cccc(C2(O)CCN(Cc3ccccc3N3CCCC3)CC2)c1,106%
14,Fc1ccccc1CC1CCN(Cc2nccs2)CC1,7.97%
15,Cc1cc(N2CCCC(c3nccnc3N(C)C)C2)ncn1 (stereo not drawn),-16.62%
16,CC(=O)OC1CN(c2nc3c(C)cccc3s2)C1,-13.72%
17,OC(CN(Cc1ccccc1)Cc1ccccn1)c1cccs1 (stereo not drawn),66.35%
18,Cn1ccnc1CN1CCCCC1c1nc(-c2ccccc2)no1 (stereo not drawn),51.73%
19,CCOCC1CN(CC2CC2)Cc2nn(CC3CC3)cc21.O=C(O)C(F)(F)F (stereo not drawn),0.05869%
20,COc1ccc(CN2C[C@H]3C[C@H](C(=O)Nc4cccnc4)[C@@H](C2)O3)cc1,4.187%
21,O=C(O)C(F)(F)F.O=C(c1ccncc1F)N1CCc2onc(COc3cccnc3)c2C1,2.972%
22,CCC1CN(C(=O)c2ccc(=O)[nH]n2)CCC(=O)N1Cc1ccccc1 (stereo not drawn),3.349%
23,COCCN(C)C1COC2(CCN(Cc3cccc(F)c3)CC2)C1.O=C(O)C(F)(F)F.O=C(O)C(F)(F)F (stereo not drawn),-38.12%
24,COc1cccc(CN2C[C@@H]3COC[C@]3(COCc3ccncc3)C2)c1.O=C(O)C(F)(F)F.O=C(O)C(F)(F)F,-3.091%

row,Compound,Percent Effect
1,Cc1ccc(CN(CCCn2ccnc2)Cc2c[nH]nc2C(C)(C)C)s1.O=C(O)CC(O)(CC(=O)O)C(=O)O,9.157%
2,CC(=O)N1C[C@@H]2CC[C@H](C1)N(S(=O)(=O)c1ccccc1Cl)C2,-21.33%
3,O=C(O)C(F)(F)F.O=C([C@@H]1C[C@@H]2CCN(Cc3ccoc3)C[C@H]2O1)N1CCCC1,5.199%
4,O=C(O)C(F)(F)F.O=C(O)C(F)(F)F.O=C(O)C(F)(F)F.O=C1CO[C@@H]2CN(Cc3cccnc3)C[C@H]2N1Cc1ccncc1,-18.69%
5,CC(C)c1cc(CN2CCNCC2)no1,100.9%
6,CCN1CCC2(CCN(c3ncccn3)CC2)C1=O.O=C(O)C(F)(F)F,-1.865%
7,CCc1ccc(CN(C/C=C/c2ccccc2)CCOC)nc1,98.48%
8,c1ccc2oc(CN3CCCC3c3noc(C4CC4)n3)nc2c1 (stereo not drawn),17.43%
9,CCN(CC(=O)NC(C)C)C(=O)c1ccc(-c2ccsc2)nc1C,-31.64%
10,CO[C@@H]1CC[C@H]2[C@H]1OCCN2Cc1ccc(F)cc1.O=C(O)C(F)(F)F,-14.29%
11,COc1cccc(Nc2nc(N3CCCC3)nc3c2CNCC3)c1.Cl,69.1%
12,O[C@@H]1CN(CC2=Cc3cc(Cl)ccc3OC2)CC[C@H]1N1CCCCCC1,85.47%
13,Cc1cnn(CC2CCCN2Cc2nc3ccccc3nc2C)c1 (stereo not drawn),7.151%
14,Cc1cc2c(c(-c3c[nH]c(C)n3)c1)OC(CN)C2 (stereo not drawn),1.503%
15,Cc1noc(C)c1CN1CCc2c(CNc3nccs3)n[nH]c2C1.O=C(O)C(F)(F)F,8.041%
16,CO[C@@H]1CC[C@H]2[C@H]1OCCN2CC1CC1.O=C(O)C(F)(F)F,-34.92%
17,CCOCC1CN(c2ccncn2)Cc2cnn(CC3CC3)c21.O=C(O)C(F)(F)F.O=C(O)C(F)(F)F (stereo not drawn),-24.31%
18,CC(C)(C(=O)NCC(N)=O)c1ccccc1F,8.109%
19,Cc1nc(-c2cc(Cl)c3c(c2)CC(CN)O3)c[nH]1 (stereo not drawn),42.51%
20,O=C1NCCN1CCNc1cc(-c2ccncc2)nc2ccnn12,-39.13%
21,CN(C)C(C(=O)N1CCCC1)c1ccccc1F (stereo not drawn),12.45%
22,Cc1cccc(CC(=O)N2CCN(c3nccn3C)CC2)c1.Cl,-13.18%
23,O=C(CSCC1CC1)N1CCCC(c2nccn2Cc2ccccn2)C1 (stereo not drawn),-24.76%
24,Cc1ncnc(N2CCCN(c3nc4ccccc4s3)CC2)c1C,10.22%

row,Compound,Percent Effect
1,CC(C)c1ccc(C(CN)N2CCc3sccc3C2)cc1 (stereo not drawn),92.4%
2,CC[C@]12CN3C[C@](CC)(CN(C1)C3c1[nH]c(=O)[nH]c(=O)c1C)C2=O (stereo partly drawn),72.7%
3,CN1CCN(CC2CN(CC3CC3)Cc3nccn3C2)CC1.O=C(O)C(F)(F)F.O=C(O)C(F)(F)F.O=C(O)C(F)(F)F (stereo not drawn),-11.65%
4,O=c1[nH]c(-c2ccccc2)nc2c1CCN(S(=O)(=O)N1CCCC1)C2,5.135%
5,CC(C)(C)c1cc(NC(=O)CN2CCCCC2Cn2cncn2)on1 (stereo not drawn),-1.6%
6,CC(C)Cc1ncc2c(n1)CN(c1nccc(N(C)C)n1)C2,7.671%
7,Cc1oc(-c2ccccc2)nc1C(=O)NC1=NCCS1,105.4%
8,Cn1cccc1C(=O)N1CC[C@@H]2[C@@H]1CC(=O)N2CCN1CCOCC1.O=C(O)C(F)(F)F,-25.84%
9,CN(C)CC(=O)N1CCc2sc(C(=O)N3CCOCC3)cc21,54.7%
10,CC(C(N)=O)n1nc(-c2cccs2)cc(N)c1=O (stereo not drawn),10.66%
11,CN1CCN(Cc2cn3c(n2)CN(Cc2cccc(F)c2)CC3)CC1.O=C(O)C(F)(F)F.O=C(O)C(F)(F)F.O=C(O)C(F)(F)F,-2.625%
12,CC(C)NC(=O)c1ccc2c(c1)C1(CCN(C(C)C)CC1)C(=O)N2.O=C(O)C(F)(F)F,-33.29%
13,COc1ccc2[nH]c(CNc3cc(C4CCNCC4)nc(C)n3)cc2c1,101.5%
14,Cc1cccc(NC(=O)CN2C(=O)CC(C)(C)c3ccccc32)n1,-2.777%
15,CN(C)CCOCC1CN(Cc2ccoc2)Cc2nnn(C)c21.O=C(O)C(F)(F)F.O=C(O)C(F)(F)F (stereo not drawn),-17.74%
16,CCc1ncc(C(=O)N2CC[C@@H]3CC[C@H](C2)N3C)cn1,-16.81%
17,O=C(O)C(F)(F)F.O=C(O)C(F)(F)F.O=C(c1ccncc1)N1CC[C@@H]2CN(C3CCOCC3)CCO[C@@H]2C1,7.278%
18,CNC(=O)CN1CCOCC2(CCCN(CCc3ccccc3)C2)C1.O=C(O)C(F)(F)F.O=C(O)C(F)(F)F (stereo not drawn),-11.41%
19,CCOCC(=O)Nc1nccn1Cc1ccc(Br)cc1,106.8%
20,CC(C)C(=O)N1CCN(Cc2ccccn2)CC2(CC(=O)N(C)C2)C1.O=C(O)C(F)(F)F.O=C(O)C(F)(F)F (stereo not drawn),-3.72%
21,Cc1csc(NC(=O)Cn2nc(C)ccc2=O)n1,-1.06%
22,O=C(N1CCCC1)N1CCO[C@H]2[C@@H](Oc3ccccn3)CC[C@@H]21.O=C(O)C(F)(F)F,0.1764%
23,O=C(O)C(F)(F)F.O=C(O)C(F)(F)F.O=C(O)CN1CCC(F)(F)C2(CCN(c3ccccc3)C2)C1 (stereo not drawn),100.8%
24,CN(Cc1cccc(C(=O)Nc2ccnn2C)c1)CC1(C)COC1,-8.064%

row,Compound,Percent Effect
1,Cc1cnn(CC(C)NCc2csc(-c3ccco3)n2)c1 (stereo not drawn),29.87%
2,Cc1cc(-c2cnn(CCNC(=O)C3CC3)c2C2CC2)on1,-1.703%
3,COc1ccc(C)c(NC(=O)NCc2cccc(N(C)C)n2)c1,29.74%
4,CNC(=O)c1cc(C2CCCN2)n[nH]1.Cl (stereo not drawn),10.86%
5,CC(C)Oc1ccc(CNC(=O)C2CCS(=O)(=O)C2)cn1 (stereo not drawn),-25.56%
6,CC(=O)N1C[C@@H]2CC[C@H](C1)N(S(=O)(=O)c1ccc(C#N)cc1Cl)C2,12.47%
7,Cl.N#Cc1ccc(NC(=O)C2CSCN2)cc1 (stereo not drawn),75.04%
8,Cn1ccnc1CN1CCC2(CC1)COCCN(S(C)(=O)=O)C2.O=C(O)C(F)(F)F,17.11%
9,CN(C)CCO[C@@H]1CC[C@H]2[C@H]1OCCN2C(=O)c1ccnnc1.O=C(O)C(F)(F)F,-33.17%
10,CN(CCc1cccc2ccccc12)Cc1nc(N)nc(N(C)C)n1,75.75%
11,CN(C)CCCNCCC(c1ccccc1)C1CCOC(C)(C)C1.O=C(O)C(=O)O (stereo not drawn),21.84%
12,Cc1cccc(CN2CCOCC3(CCN(C4CCOCC4)C3)C2)c1.O=C(O)C(F)(F)F.O=C(O)C(F)(F)F (stereo not drawn),-7.998%
13,CCC(C)(C)NC(=O)c1ncn2c1CN(C)S(=O)(=O)c1ccccc1-2.O=C(O)C(F)(F)F,-13.28%
14,COCCN1CCC2(CC1)CC(NC(=O)COC)c1ccccc1O2.O=C(O)C(F)(F)F (stereo not drawn),-4.974%
15,CC(=O)N(Cc1noc(C2CC2)n1)C1CCN(Cc2ccncc2)C1 (stereo not drawn),-2.088%
16,CN1CCCCC1c1ncc2c(n1)CCN(Cc1ccc(F)cc1)C2 (stereo not drawn),35.62%
17,CCc1ncnc2c1CCN(Cc1ccc3c(c1)OCO3)CC2.O=C(O)C(F)(F)F,-11.62%
18,Cc1ccc(N2CCN(C(=O)CN3C[C@@H]4CC[C@H]3C4)CC2=O)cc1,-8.228%
19,O=C(O)C(F)(F)F.c1coc(CN2CCC3(CC2)COC(COCC2CC2)C3)c1 (stereo not drawn),-19.69%
20,Cn1cc(N2CCC3(CCN(Cc4nccs4)C3)C2=O)cn1.O=C(O)C(F)(F)F (stereo not drawn),-0.6336%
21,CCC(CN1CCOCC1)n1cncc1-c1ccc2c(c1)CCN2CC.Cl (stereo not drawn),100.9%
